SMN2 splice enh – increases expression of the SMN2 splice variant; HEK293 SMN2-luciferase splicing reporter, luminescence, 30-36 h; Potency, µM (doses to about 46.1 µM), without a hit: at the highest dose activity change, positive = activation, hits mostly activators; 210,000 tested, 2.8% active; AID 1458; note: % of control where 0% means no effect; nearly all actives have a fitted effect of over 55% in size
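HEK293 cells carry an SMN2 minigene-luciferase reporter in which exon 7 inclusion puts luciferase in frame. Cells were seeded at 2000 cells/well, attached for 10-12 hours, then exposed to compounds for 30-36 hours at 37C before ONE-Glo luminescence.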
Rab9 promoter act – activates the Rab9 promoter | Huh7 Rab9 promoter-luciferase reporter, luminescence, 24 h | Potency, µM (titrated, usually from 9.22 µM), without a hit: top-dose activation, negative = inhibition, actives largely listed as activators | 320,000 tested, 2.8% active; note: % of control where 0% means no effect; nearly all actives have a fitted effect of over 60% in size
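Using Huh7 cells stably transfected with Rab9 promoter–luciferase, compounds were incubated 24 h at 37 °C, 5% CO2; luciferase luminescence was read 10 min after reagent addition.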
NPC1 promoter act – NPC1 promoter activation. Huh7 NPC1 promoter luciferase reporter, 24 h. Potency, µM (top dose mostly 9.22 µM), inactives show top-dose activation, usual class: activators. 320,000 tested, 2.4% active; note: % of control where 0% means no effect; nearly all actives have a fitted effect of over 60% in size
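Readout is luciferase luminescence, reflecting NPC1 promoter activation in stably transfected Huh7 cells after 24 h compound exposure at 37 °C in reduced-serum medium with 10% FBS.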
FLuc modulator – inhibits or activates purified firefly luciferase, miR-21 counter-screen; P08659; Potency, µM (top dose mostly 57.5 µM), for inactives: at the highest dose activity change, negative = inhibition, actives largely listed as inhibitors; 360,000 tested, 6.9% active; AID 588342; purified FLuc, Km substrates, luminescence inhibition;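 note: plate controls were vehicle for no effect and reference inhibitor for full effect; nearly all actives have a fitted effect of over 55% in size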
Target sequence (P08659 whole entry, looked up): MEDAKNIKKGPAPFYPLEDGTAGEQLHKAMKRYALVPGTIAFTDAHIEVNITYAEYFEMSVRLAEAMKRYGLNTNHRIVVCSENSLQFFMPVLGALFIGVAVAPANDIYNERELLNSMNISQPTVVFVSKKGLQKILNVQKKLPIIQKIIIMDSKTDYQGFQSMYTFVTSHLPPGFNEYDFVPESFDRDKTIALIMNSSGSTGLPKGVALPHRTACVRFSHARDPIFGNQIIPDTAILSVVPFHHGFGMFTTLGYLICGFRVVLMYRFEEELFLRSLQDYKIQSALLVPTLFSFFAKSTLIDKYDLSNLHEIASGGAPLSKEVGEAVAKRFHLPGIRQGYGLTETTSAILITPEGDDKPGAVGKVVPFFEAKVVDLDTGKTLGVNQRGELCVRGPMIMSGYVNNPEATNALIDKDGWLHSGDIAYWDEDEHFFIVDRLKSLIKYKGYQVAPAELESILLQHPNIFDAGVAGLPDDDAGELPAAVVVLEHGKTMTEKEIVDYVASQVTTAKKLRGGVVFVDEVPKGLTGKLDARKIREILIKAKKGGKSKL
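Biochemical qHTS of compounds, final roughly 60 µM downward over six points, against 10 nM purified firefly luciferase using Km concentrations of substrates (10 uM D-luciferin, 10 uM ATP) in Tris acetate pH 7.5 buffer; luminescence output.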
uPA generation – blocks generation of uPA at the cell surface. cell surface uPA generation assay, qHTS. Potency, µM (doses to about 38.3 µM), for the others: at the highest dose activity change, negative = inhibition, most hits filed as inhibitors. 330,000 tested, 0.31% active; active = well fitted inhibition curve with a large enough effect; inconclusive = small, poorly fitted or top-dose-only effect; inactive = no such curve, though single readings can be large or run the other way; tested in mouse RAW 264.7 cells; note: % is set by controls: 0 for no effect and ±100 for the full control effect; nearly all actives have a fitted effect of over 55% in size
ELG1 genotoxic – genotoxicity induction in ELG1-luciferase HEK293T cells; HEK293T ELG1-luciferase reporter, luminescence, 16 h; Potency, µM (highest dose often 46 µM), inactives show at the highest dose activity change, positive = activation, usual class: activators; 330,000 tested, 1.3% active; AID 504466; note: % of control where 0% means no effect; nearly all actives have a fitted effect of over 60% in size
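Reporter readout depends on ELG1 protein level, which increases with genetic stress. After 16 hr compound exposure at 37 °C, luciferase activity was quantified using ONE-Glo.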
Numbers without * were called inactive; ? = inconclusive; / = no result shown; [ ] = another dose, or the depositor's remark. The list is not random: actives were taken first. Their share in the collection is about 7.3%. Unless noted, calls come from the whole dose curve; as a rule, active = well fitted curve in the direction sought with a large enough effect; inconclusive = small, poorly fitted or top-dose-only effect, or another doubt; inactive = no such curve, though single readings can be large; an effect the other way counts as inactive or inconclusive. Potency is the fitted concentration of half-maximal effect.

SMILES	SMN2 splice enh	Rab9 promoter act	NPC1 promoter act	FLuc modulator	uPA generation	ELG1 genotoxic
CCOc1cc(/C=N/NC(=O)c2ccc3c(c2)OCCO3)cc(Br)c1O	/	12.6%	8.8%	21.3µM*	0.4%	10.4%
CC1CC(C)CN(C(=O)CNC(=O)c2sc3ccccc3c2Cl)C1 (configuration not stated)	/	13.4%	4.8%	?	-6.2%	-1.0%
Cc1nn(C)cc1CNC(=O)C1(C)CC1(Cl)Cl (configuration not stated)	3.3%	-2.9%	-2.3%	3.8%	1.0%	1.4%
CC(=O)c1cnc2cc(-c3ccc(C)cc3)nn2c1C	11.2µM*	3.55µM*	?	3.38µM*	-10.9%	7.31µM*
CCS(=O)(=O)N1CCc2cc(C(=O)NCc3ccc(Cl)cc3)ccc21	/	/	/	-2.3%	/	/
O=C(O)CCC(=O)Nc1ccc2c(c1)oc1ccccc12	17.1%	-4.7%	2.2%	23.9µM*	/	15.5%
CSc1nc2ccc(NC(=O)c3ccco3)cc2s1	/	2.51µM*	2.82µM*	9.53µM*	0.5%	8.2µM*
O=C(NNC(=O)c1ccc(Br)o1)c1ccc(NC(=O)c2ccccc2)cc1	-4.9%	-4.3%	-2.6%	5.9%	4.1%	4.9%
Nc1ncnc2nc(SCc3ccc(Cl)cc3Cl)[nH]c12	-31.2%	0.7%	-1.2%	21.3µM*	-3.6%	3.2%
O=C(NCC(=O)N1CCCCC1)c1sc2ccccc2c1Cl	/	2.24µM*	1.78µM*	8.49µM*	-9.6%	?
CC(=O)c1cccc(NC(=O)c2oc(C)nc2C)c1	/	26.7%	-4.6%	-1.0%	/	2.4%
Cc1nc2ccc(NC(=O)c3ccc(Cl)c(NC(=O)c4cccs4)c3)cc2s1	11.5%	-2.3%	4.3%	13.5µM*	-0.6%	0.9%
CN(C)c1ccc(C(=O)c2ccccc2)cc1	29.2%	3.16µM*	?	10.7µM*	-5.0%	17.3%
Cc1ccc(-c2cc(C(=O)NCc3ccccn3)no2)cc1	28.2µM*	?	?	16.9µM*	-15.6%	13µM*
Cc1cc(OCC(=O)N2CCOCC2)ccc1[N+](=O)[O-]	/	2.82µM*	3.16µM*	23.9µM*	1.8%	?
COC(=O)c1ccc(OCC2c3cc(OC)c(OC)cc3CCN2C(=O)c2ccc(F)cc2)cc1 (configuration not stated)	/	/	/	4.3%	/	/
Cc1cc(/C=N/NC(=O)c2ccccn2)c(C)n1-c1cccc([N+](=O)[O-])c1	-4.7%	26.7%	4.8%	?	-3.2%	7.8%
CC(C)NC(=O)c1cc(-c2ccco2)on1	6.8%	?	?	?	/	?
COc1cc(/C=C2\SC(c3ccc(C)cc3)=NC2=O)ccc1O	20.3%	-10.0%	-2.2%	2.69µM*	-13.3%	?
CC(/C=N/NC(=O)CSc1n[nH]c(=O)[nH]c1=O)=C\c1ccccc1	/	8.8%	-3.0%	15.1µM*	-2.2%	-1.7%
COc1ccc2ccccc2c1/C=C\C(=O)c1ccccc1	-19.3%[9.22 µM]	/	/	/	/	/
COc1ccc(-c2nc(N=Nc3ccc(O)cc3)n[nH]2)cc1	-8.9%	3.8%	-5.8%	9.53µM*	-7.1%	5.7%
CC(C)(C)c1ccc(C(=O)Nc2ccc(Cl)cc2)cc1	3.55µM*	1.41µM*	2.82µM*	?	1.2%	?
O=C1CCc2cc(NS(=O)(=O)c3ccccc3)cc3c2N1CC3	/	-1.4%	-0.4%	-7.9%	-6.4%	4.11µM*
COc1cc(CNCCSc2nnnn2C)ccc1OCc1ccc(C)cc1	18.8%	/	/	?	/	/
SMILES	SMN2 splice enh	Rab9 promoter act	NPC1 promoter act	FLuc modulator	uPA generation	ELG1 genotoxic
COc1ccc(Cl)cc1NC(=O)NCCn1c(=O)oc2ccc(C)cc21	-14.0%	/	/	-16.5%	/	/
CN(C)CCNC(=O)c1sc2cccc(F)c2c1Cl	-2.8%	-0.1%	1.1%	2.7%	-2.0%	1.2%
CCOc1ccc(C(=O)/C=C/c2ccccc2C(F)(F)F)cc1	-11.3%	10.1%	14.5%	5.36µM*	12.0%	1.0%
O=C1N=C(N2CCCCC2)S/C1=C\c1ccc(Cl)cc1	/	6.5%	11.1%	-19.7%	4.7%	14.6%
CCCc1cc(=O)n2[nH]c(NC(=O)c3ccc(C(C)(C)C)cc3)nc2n1	5.4%	/	/	?	/	/
C[N+](C)(C)CCCSc1nc2ccccc2[nH]1	-13.1%[9.22 µM]	/	/	/	/	/
CCSc1nnc(NC(=O)/C=C/c2ccco2)s1	11.2µM*	3.98µM*	?	-8.1%	-12.3%	?

Source: PubChem BioAssay
